Here are results for 11 sequences from PMC5700166.

Holding throughout (test): protein-binding microarray (PBM); PBM: ~300 nM protein, 6 mM HEPES pH 7.8, 80 mM KCl, 0.5 mM EDTA, 0.5 mM EGTA, 6% glycerol, 35 ng/ul poly-dIdC, 1% milk, 1 h, room temperature; Ap Aiptasia and Nv Nematostella (sea anemones) / Co Capsaspora / Aq Amphimedon (sponge) / Dm Drosophila / Hu human; RHD is the Rel homology domain; high values mean tight binding
Settings in all cases: dsDNA, one strand shown

One experiment has as its target T1, GST-Ap-NF-kB RHD (Exaiptasia pallida (Aiptasia), UniProt A0A913YAJ5 2-422).
T1 sequence: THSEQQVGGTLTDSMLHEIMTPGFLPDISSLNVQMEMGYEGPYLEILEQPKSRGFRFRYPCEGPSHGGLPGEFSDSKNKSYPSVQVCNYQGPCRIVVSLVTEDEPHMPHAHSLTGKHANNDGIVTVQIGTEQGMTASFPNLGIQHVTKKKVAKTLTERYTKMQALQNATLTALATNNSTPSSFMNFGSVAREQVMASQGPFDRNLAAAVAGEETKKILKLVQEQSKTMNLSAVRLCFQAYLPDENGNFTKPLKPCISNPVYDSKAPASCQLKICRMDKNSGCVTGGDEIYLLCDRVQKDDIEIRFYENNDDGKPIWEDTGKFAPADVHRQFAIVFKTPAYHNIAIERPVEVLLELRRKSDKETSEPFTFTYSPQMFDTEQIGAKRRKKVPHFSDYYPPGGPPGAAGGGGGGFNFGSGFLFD

The target of experiment [1] is T2, GST-Nv-NF-kB (Cys allele) (Nematostella vectensis, UniProt E5G601 2-411).
T2 sequence: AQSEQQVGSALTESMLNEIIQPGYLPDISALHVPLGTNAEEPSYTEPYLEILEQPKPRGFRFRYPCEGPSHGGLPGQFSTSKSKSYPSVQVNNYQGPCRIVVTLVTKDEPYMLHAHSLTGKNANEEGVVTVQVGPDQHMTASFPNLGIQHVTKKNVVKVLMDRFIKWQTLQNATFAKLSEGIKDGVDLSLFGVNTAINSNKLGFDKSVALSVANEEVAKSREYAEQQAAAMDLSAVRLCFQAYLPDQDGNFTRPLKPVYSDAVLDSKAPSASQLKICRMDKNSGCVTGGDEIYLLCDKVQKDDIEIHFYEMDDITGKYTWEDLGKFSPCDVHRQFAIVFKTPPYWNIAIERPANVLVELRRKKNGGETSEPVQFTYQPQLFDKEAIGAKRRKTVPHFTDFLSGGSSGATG

For experiment [2], the target named is T3, GST-Nv-NF-kB (Ser allele) (Nematostella vectensis, UniProt A7UNT2 2-411).
T3 sequence: T2 sequence with Q21R, C66S, S207N, E215Q, V217A, E225K, A268E, D399E

The target in the next experiment is T4, GST-Co-NF-kB (Capsaspora owczarzaki, UniProt F1ARL5 200-546).
T4 sequence: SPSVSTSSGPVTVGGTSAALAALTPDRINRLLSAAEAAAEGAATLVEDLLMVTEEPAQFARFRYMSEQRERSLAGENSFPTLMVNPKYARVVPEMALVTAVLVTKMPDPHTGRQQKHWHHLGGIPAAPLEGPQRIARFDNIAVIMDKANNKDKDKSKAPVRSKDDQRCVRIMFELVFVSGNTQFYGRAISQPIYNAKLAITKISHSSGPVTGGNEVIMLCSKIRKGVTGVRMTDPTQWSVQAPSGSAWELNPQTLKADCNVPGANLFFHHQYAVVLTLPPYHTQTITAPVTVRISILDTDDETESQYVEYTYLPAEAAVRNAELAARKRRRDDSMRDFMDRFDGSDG

A further experiment has as its target T5, GST-Dm-Relish (Drosophila melanogaster, UniProt Q94527 99-473).
T5 sequence: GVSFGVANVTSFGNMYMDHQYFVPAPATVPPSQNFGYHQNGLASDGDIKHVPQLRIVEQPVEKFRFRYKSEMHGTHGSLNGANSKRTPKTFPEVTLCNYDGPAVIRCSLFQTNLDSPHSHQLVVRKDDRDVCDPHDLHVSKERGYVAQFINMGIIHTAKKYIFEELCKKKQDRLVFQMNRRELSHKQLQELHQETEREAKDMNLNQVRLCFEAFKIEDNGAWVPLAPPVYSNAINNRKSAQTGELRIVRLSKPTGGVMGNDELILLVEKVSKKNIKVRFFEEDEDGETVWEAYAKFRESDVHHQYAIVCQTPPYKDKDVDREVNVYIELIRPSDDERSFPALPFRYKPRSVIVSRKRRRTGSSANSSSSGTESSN

For the next experiment, the target named is T6, GST-Aq-NF-kB (Amphimedon queenslandica, UniProt A9Y5G7 2-389).
T6 sequence: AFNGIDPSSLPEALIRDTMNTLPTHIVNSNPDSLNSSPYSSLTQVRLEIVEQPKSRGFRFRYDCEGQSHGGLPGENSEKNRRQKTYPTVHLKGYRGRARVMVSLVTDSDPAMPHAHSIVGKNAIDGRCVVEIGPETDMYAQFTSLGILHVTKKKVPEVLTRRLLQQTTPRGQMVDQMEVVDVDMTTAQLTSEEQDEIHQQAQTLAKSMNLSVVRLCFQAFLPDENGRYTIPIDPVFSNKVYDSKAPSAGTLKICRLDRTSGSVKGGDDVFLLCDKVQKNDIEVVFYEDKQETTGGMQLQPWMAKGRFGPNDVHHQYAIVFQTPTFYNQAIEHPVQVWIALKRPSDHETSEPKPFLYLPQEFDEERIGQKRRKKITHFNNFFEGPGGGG

Changes are numbered by the printed parent chain.

For “CCGATTAACATCAAGAGTTCCCCTGATGTTAATCGGGTCTTGATTCGCTTGACGCTGCTG”, the binding signal with GST-Ap-NF-kB RHD was 7.18 z-score; in experiment [1] it was 7.2 z-score; in experiment [2], 7.72 z-score; in the experiment with GST-Co-NF-kB it was 6.55 z-score; with GST-Dm-Relish, 7.58 z-score; in the experiment with GST-Aq-NF-kB, 5.77 z-score.
Take “CCGATTAACATCAAGGGAAAAAATGATGTTAATCGGGTCTTGATTCGCTTGACGCTGCTG”: the binding signal worked out at 3.77 z-score with GST-Ap-NF-kB RHD; 5.84 z-score in experiment [1]; 7.2 z-score in experiment [2]; 5.23 z-score with GST-Co-NF-kB; 1.86 z-score in the experiment with GST-Dm-Relish; 4.83 z-score with GST-Aq-NF-kB.
For “CCGATTAACATCAAAAGTTTCCCTGATGTTAATCGGGTCTTGATTCGCTTGACGCTGCTG”, the binding signal in the experiment with GST-Ap-NF-kB RHD came out at 5.05 z-score; in experiment [1], 7.19 z-score; in experiment [2], 6.7 z-score; with GST-Co-NF-kB it was 6.99 z-score; with GST-Dm-Relish it was 4.85 z-score; with GST-Aq-NF-kB, 7 z-score.
Take “CCGATTAACATCAGGGGATACCCTGATGTTAATCGGGTCTTGATTCGCTTGACGCTGCTG”: the binding signal with GST-Ap-NF-kB RHD turned out to be 8.36 z-score; in experiment [1], 7.45 z-score; in experiment [2], 6.59 z-score; with GST-Co-NF-kB it was 3.74 z-score; with GST-Dm-Relish it was 9.05 z-score; with GST-Aq-NF-kB, 8.11 z-score.
Turning to “CCGATTAACATCAATTTCCCGTATGATGTTAATCGGGTCTTGATTCGCTTGACGCTGCTG”, the binding signal stood at 2.46 z-score with GST-Ap-NF-kB RHD; 4.12 z-score in experiment [1]; 4.4 z-score in experiment [2]; 3.1 z-score with GST-Co-NF-kB; 1.58 z-score with GST-Dm-Relish; 3.17 z-score in the experiment with GST-Aq-NF-kB.
For the sequence “CCGATTAACATCACACCCCCCCGTGATGTTAATCGGGTCTTGATTCGCTTGACGCTGCTG”, the binding signal in the experiment with GST-Ap-NF-kB RHD was determined as 4.06 z-score; in experiment [1], 3.09 z-score; in experiment [2], 3.09 z-score; in the experiment with GST-Co-NF-kB it was 4.58 z-score; in the experiment with GST-Dm-Relish it was 4.46 z-score; in the experiment with GST-Aq-NF-kB, 3.38 z-score.
With “CCGATTAACATCAAATAATTCCCTGATGTTAATCGGGTCTTGATTCGCTTGACGCTGCTG”, the binding signal amounted to 4.23 z-score in the experiment with GST-Ap-NF-kB RHD; 7.21 z-score in experiment [1]; 7.13 z-score in experiment [2]; 5.48 z-score with GST-Co-NF-kB; 4.85 z-score in the experiment with GST-Dm-Relish; 6.69 z-score with GST-Aq-NF-kB.
With “CCGATTAACATCACTTTTTTCCCTGATGTTAATCGGGTCTTGATTCGCTTGACGCTGCTG”, the binding signal is 2.9 z-score in the experiment with GST-Ap-NF-kB RHD; 4.9 z-score in experiment [1]; 6.59 z-score in experiment [2]; 6.08 z-score in the experiment with GST-Co-NF-kB; 2.28 z-score with GST-Dm-Relish; 3.49 z-score with GST-Aq-NF-kB.
As for “CCGATTAACATCAAGGGGGGGTATGATGTTAATCGGGTCTTGATTCGCTTGACGCTGCTG”, the binding signal is 4.96 z-score with GST-Ap-NF-kB RHD; 3.8 z-score in experiment [1]; 3.62 z-score in experiment [2]; 5.09 z-score in the experiment with GST-Co-NF-kB; 4.14 z-score in the experiment with GST-Dm-Relish; 4.39 z-score with GST-Aq-NF-kB.
With “CCGATTAACATCAGAGTTTTCCCTGATGTTAATCGGGTCTTGATTCGCTTGACGCTGCTG”, the binding signal in the experiment with GST-Ap-NF-kB RHD is 3.96 z-score; in experiment [1] it was 5.58 z-score; in experiment [2], 6.71 z-score; in the experiment with GST-Co-NF-kB, 4.75 z-score; in the experiment with GST-Dm-Relish, 1.89 z-score; with GST-Aq-NF-kB, 4.65 z-score.
For “CCGATTAACATCACCCATTCCCCTGATGTTAATCGGGTCTTGATTCGCTTGACGCTGCTG”, the binding signal with GST-Ap-NF-kB RHD was 6.25 z-score; in experiment [1] it was 5.53 z-score; in experiment [2] it was 7.1 z-score; with GST-Co-NF-kB it was 5.33 z-score; with GST-Dm-Relish, 2.33 z-score; in the experiment with GST-Aq-NF-kB it was 4.22 z-score.
